Laboratory results: PubChem BioAssay AID1159580 (chemical genetic matrix, 2015)
About 2,000 (36%) of roughly 5,500 compounds were called active. About 18% were inconclusive and are not listed. Rule as the data show it: active = normalized growth mostly below about 0.91 (no sharp cut-off); inconclusive = no clear call, values can overlap the other calls; inactive = mostly above about 0.92. Some of the results follow.

Assay: chemical genetic growth profiling, strain panel (AID 1159580);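 also: tested at 20 µM; growth read once vehicle control cultures reached saturation at 30 °C; 1 = growth at the plate median or of vehicle wells; lower values mean less growth of the strain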
Settings: growth OD

Measured: normalized growth

Oc1ccc2c3c1OC1[C@@H](O)CC[C@@]4(O)[C@@H](C2)N(CC2CCC2)CC[C@]314 (some centres not stated)
inactive: S. cerevisiae deletion strains, locus YJR075W, strain HOC1, active compounds read low 1.03 | S. cerevisiae deletion strains, locus YKL009W, strain mrt4, active compounds read low 1 | S. cerevisiae deletion strains, locus YKL068W, active compounds read low 1.01 | S. cerevisiae deletion strains, locus YKL085W, strain MDH1 (second series), active compounds read low 1 | S. cerevisiae deletion strains, locus YKL085W, strain MDH1, active compounds read low 1 | S. cerevisiae deletion strains, locus YKL160W, strain elf1, active compounds read low 0.992 | S. cerevisiae deletion strains, locus YKL190W, strain CNB1, active compounds read low 1.01 | S. cerevisiae deletion strains, locus YKR001C, strain vps1, active compounds read low 1.01 | S. cerevisiae deletion strains, locus YKR026C, strain gcn3, active compounds read low 0.952 | S. cerevisiae deletion strains, locus YKR091W, strain srl3, active compounds read low 0.992 | S. cerevisiae deletion strains, locus YLL001W, strain dnm1, active compounds read low 0.978 | S. cerevisiae deletion strains, locus YLL026W, active compounds read low 0.999 | S. cerevisiae deletion strains, locus YLL041C, strain sdh2, active compounds read low 0.993 | S. cerevisiae deletion strains, locus YLR027C, strain aat2, active compounds read low 1 | S. cerevisiae deletion strains, locus YLR039C, strain RIC1, active compounds read low 1.04 | S. cerevisiae deletion strains, locus YLR058C, strain SHM2, active compounds read low 1.02 | S. cerevisiae deletion strains, locus YLR102C, strain apc9, active compounds read low 1.01 | S. cerevisiae deletion strains, locus YLR113W, strain HOG1, active compounds read low 0.971 | S. cerevisiae deletion strains, locus YLR221C, strain rsa3, active compounds read low 1.02 | S. cerevisiae deletion strains, locus YLR258W, strain gsy2, active compounds read low 1.01 | S. cerevisiae deletion strains, locus YLR262C, strain YPT6 (second series), active compounds read low 0.986 | S. cerevisiae deletion strains, locus YLR262C, strain YPT6, active compounds read low 1.01 | S. cerevisiae deletion strains, locus YLR268W, strain sec22, active compounds read low 1.06 | S. cerevisiae deletion strains, locus YLR320W, strain mms22, active compounds read low 1.01 | S. cerevisiae deletion strains, locus YLR330W, strain CHS5, active compounds read low 1.01 | S. cerevisiae deletion strains, locus YLR342W, strain FKS1 (second series), active compounds read low 1.01 | S. cerevisiae deletion strains, locus YLR342W, strain FKS1, active compounds read low 1 | S. cerevisiae deletion strains, locus YLR357W, strain rsc2, active compounds read low 0.967 | S. cerevisiae deletion strains, locus YLR370C, strain arc18, active compounds read low 0.989 | S. cerevisiae deletion strains, locus YLR371W, strain rom2, active compounds read low 1.02 | S. cerevisiae deletion strains, locus YLR384C, strain iki3, active compounds read low 0.991 | S. cerevisiae deletion strains, locus YLR418C, strain cdc73, active compounds read low 1.03 | S. cerevisiae deletion strains, locus YML016C, strain PPZ1, active compounds read low 1.01 | S. cerevisiae deletion strains, locus YML032C, strain rad52, active compounds read low 1.03 | S. cerevisiae deletion strains, locus YML120C, strain ndi1, active compounds read low 1 | S. cerevisiae deletion strains, locus YML124C, strain tub3, active compounds read low 1.01 | S. cerevisiae deletion strains, locus YMR058W, strain fet3, active compounds read low 1.02 | S. cerevisiae deletion strains, locus YMR078C, strain ctf18, active compounds read low 1.02 | S. cerevisiae deletion strains, locus YMR125W, strain sto1, active compounds read low 0.982 | S. cerevisiae deletion strains, locus YMR129W, active compounds read low 1 | S. cerevisiae deletion strains, locus YMR205C, strain PFK2, active compounds read low 0.993 | S. cerevisiae deletion strains, locus YMR223W, strain ubp8, active compounds read low 1.01 | S. cerevisiae deletion strains, locus YMR231W, strain pep5, active compounds read low 1 | S. cerevisiae deletion strains, locus YMR263W, strain SAP30, active compounds read low 1.02 | S. cerevisiae deletion strains, locus YMR307W, strain GAS1, active compounds read low 1.04 | S. cerevisiae deletion strains, locus YNL067W, strain RPL9B, active compounds read low 1.03 | S. cerevisiae deletion strains, locus YNL071W, strain lat1, active compounds read low 1 | S. cerevisiae deletion strains, locus YNL128W, strain TEP1, active compounds read low 1.03 | S. cerevisiae deletion strains, locus YNL153C, strain GIM3, active compounds read low 1.03 | S. cerevisiae deletion strains, locus YNL183C, strain NPR1, active compounds read low 0.914 | S. cerevisiae deletion strains, locus YNL209W, strain ssb2, active compounds read low 1.01 | S. cerevisiae deletion strains, locus YNL233W, strain BNI4, active compounds read low 1.02 | S. cerevisiae deletion strains, locus YNL248C, strain rpa49, active compounds read low 0.92 | S. cerevisiae deletion strains, locus YNL250W, strain rad50, active compounds read low 1.01 | S. cerevisiae deletion strains, locus YNL271C, strain bni1, active compounds read low 1.01 | S. cerevisiae deletion strains, locus YNL298W, strain CLA4, active compounds read low 1.01 | S. cerevisiae deletion strains, locus YNL307C, strain MCK1, active compounds read low 1.01 | S. cerevisiae deletion strains, locus YNL322C, strain KRE1 (second series), active compounds read low 0.999 | S. cerevisiae deletion strains, locus YNL322C, strain KRE1, active compounds read low 1.01 | S. cerevisiae deletion strains, locus YNR049C, strain mso1, active compounds read low 0.988 | S. cerevisiae deletion strains, locus YNR052C, strain pop2, active compounds read low 1.01 | S. cerevisiae deletion strains, locus YOL006C, strain TOP1, active compounds read low 1.04 | S. cerevisiae deletion strains, locus YOL012C, strain htz1 0.773 | S. cerevisiae deletion strains, locus YOL147C, strain pex11, active compounds read low 1.01 | S. cerevisiae deletion strains, locus YOR001W, strain rrp6, active compounds read low 0.997 | S. cerevisiae deletion strains, locus YOR061W, strain CKA2, active compounds read low 1.01 | S. cerevisiae deletion strains, locus YOR069W, strain VPS5, active compounds read low 1.01 | S. cerevisiae deletion strains, locus YOR070C, strain gyp1, active compounds read low 1 | S. cerevisiae deletion strains, locus YOR080W, strain dia2, active compounds read low 0.988 | S. cerevisiae deletion strains, locus YOR083W, strain WHI5, active compounds read low 0.987 | S. cerevisiae deletion strains, locus YOR106W, strain vam3, active compounds read low 0.993 | S. cerevisiae deletion strains, locus YOR136W, strain idh2, active compounds read low 1.02 | S. cerevisiae deletion strains, locus YOR144C, strain elg1, active compounds read low 1.01 | S. cerevisiae deletion strains, locus YOR184W, strain ser1, active compounds read low 1.01 | S. cerevisiae deletion strains, locus YOR231W, strain MKK1, active compounds read low 0.96 | S. cerevisiae deletion strains, locus YOR265W, strain rbl2, active compounds read low 1 | S. cerevisiae deletion strains, locus YOR270C, strain vph1, active compounds read low 0.997 | S. cerevisiae deletion strains, locus YOR290C, strain snf2, active compounds read low 1.02 | S. cerevisiae deletion strains, locus YOR316C, strain cot1, active compounds read low 1.02 | S. cerevisiae deletion strains, locus YPL051W, strain arl3, active compounds read low 1.01 | S. cerevisiae deletion strains, locus YPL055C, strain LGE1, active compounds read low 1.05 | S. cerevisiae deletion strains, locus YPL078C, strain atp4, active compounds read low 0.984 | S. cerevisiae deletion strains, locus YPL106C, strain sse1, active compounds read low 1.01 | S. cerevisiae deletion strains, locus YPL240C, strain hsp82, active compounds read low 0.997 | S. cerevisiae deletion strains, locus YPL241C, strain CIN2, active compounds read low 1.01 | S. cerevisiae deletion strains, locus YPL256C, strain CLN2, active compounds read low 0.972 | S. cerevisiae deletion strains, locus YPR119W, strain clb2, active compounds read low 1.01 | S. cerevisiae deletion strains, locus YPR141C, strain kar3, active compounds read low 1.02 | S. cerevisiae deletion strains, locus YPR163C, strain tif3, active compounds read low 1.01 | S. cerevisiae deletion strains, locus YPR167C, strain met16, active compounds read low 1.02 | S. cerevisiae deletion strains, strain wtn01, active compounds read low 1.02 | S. cerevisiae strains, strain wild type, active compounds read low 1.02
